Records with an inconclusive call do not appear. Entries that show only a call come without a potency. Calls of active or inactive are those of the source. Calls follow the shape of the dose curve; as a rule, active = well fitted inhibition curve with a large enough effect; inconclusive = small, poorly fitted or top-dose-only effect; inactive = flat fitted curve, though single readings scatter.
Target: Lysine-specific demethylase 5B (Homo sapiens) (UniProt Q9UGL1)
Assay: Optimization screen for KDM5B Histone Demethylases FDH coupled qHTS against the LOPAC library (AID 1347166)
Procedure, shortened: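 KDM5BDeltaAP (200nM final) in 50mM HEPES pH 7.5, 0.01% Tween-20 was preincubated with compound for 10 min at room temperature. A substrate mix of 12.5uM H3K4Me3, 25uM a-ketoglutarate, ascorbate, Fe2+, NAD+ and formaldehyde dehydrogenase was then added. NADH fluorescence (340/450 nm) was read initially and after 30 min.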

Lysine-specific demethylase 5B (Homo sapiens), sequence (Q9UGL1 whole entry, looked up): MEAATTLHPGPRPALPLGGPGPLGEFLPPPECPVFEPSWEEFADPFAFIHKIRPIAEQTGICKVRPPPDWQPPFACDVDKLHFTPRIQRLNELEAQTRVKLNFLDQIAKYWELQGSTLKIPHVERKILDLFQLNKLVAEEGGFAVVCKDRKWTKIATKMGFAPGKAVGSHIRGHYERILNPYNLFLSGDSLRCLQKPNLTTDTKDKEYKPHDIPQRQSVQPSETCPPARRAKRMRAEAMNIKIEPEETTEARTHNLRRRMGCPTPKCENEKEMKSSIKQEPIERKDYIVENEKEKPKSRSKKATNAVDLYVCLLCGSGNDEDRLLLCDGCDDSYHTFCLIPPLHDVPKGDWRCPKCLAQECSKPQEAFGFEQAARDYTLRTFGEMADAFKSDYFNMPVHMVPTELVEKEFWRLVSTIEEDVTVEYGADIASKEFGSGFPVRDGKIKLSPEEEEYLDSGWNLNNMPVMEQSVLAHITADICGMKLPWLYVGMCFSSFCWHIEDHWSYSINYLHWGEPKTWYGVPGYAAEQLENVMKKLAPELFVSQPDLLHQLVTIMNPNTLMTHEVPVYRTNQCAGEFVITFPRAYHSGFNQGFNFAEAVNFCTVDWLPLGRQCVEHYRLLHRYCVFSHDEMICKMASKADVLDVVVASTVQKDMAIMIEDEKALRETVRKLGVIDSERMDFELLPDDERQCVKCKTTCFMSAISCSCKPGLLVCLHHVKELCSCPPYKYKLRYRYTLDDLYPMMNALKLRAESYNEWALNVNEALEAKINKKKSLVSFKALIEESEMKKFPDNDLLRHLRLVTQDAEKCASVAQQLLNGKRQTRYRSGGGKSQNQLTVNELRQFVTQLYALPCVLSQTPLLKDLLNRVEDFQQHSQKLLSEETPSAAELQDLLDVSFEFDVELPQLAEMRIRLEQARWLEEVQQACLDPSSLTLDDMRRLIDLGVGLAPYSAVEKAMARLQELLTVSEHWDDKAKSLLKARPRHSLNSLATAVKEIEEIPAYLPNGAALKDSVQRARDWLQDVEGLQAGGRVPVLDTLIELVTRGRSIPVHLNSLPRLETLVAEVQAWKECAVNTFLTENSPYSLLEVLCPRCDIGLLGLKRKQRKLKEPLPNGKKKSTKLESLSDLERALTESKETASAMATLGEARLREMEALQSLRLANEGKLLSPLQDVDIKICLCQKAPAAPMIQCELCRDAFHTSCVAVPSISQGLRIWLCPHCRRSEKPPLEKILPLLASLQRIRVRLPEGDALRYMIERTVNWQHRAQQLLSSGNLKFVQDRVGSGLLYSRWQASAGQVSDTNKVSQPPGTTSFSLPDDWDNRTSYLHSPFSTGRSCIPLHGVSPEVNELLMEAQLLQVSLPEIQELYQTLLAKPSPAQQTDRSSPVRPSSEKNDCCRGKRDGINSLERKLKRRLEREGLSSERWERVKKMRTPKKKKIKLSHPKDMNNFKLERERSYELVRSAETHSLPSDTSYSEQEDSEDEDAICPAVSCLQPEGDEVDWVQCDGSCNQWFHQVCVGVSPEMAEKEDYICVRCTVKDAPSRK

| SMILES | Potency |
| --- | --- |
| COCCc1ccc(OCC(O)CNC(C)C)cc1 (stereo unspecified) | inactive |
| C[N+](C)(C)CCCCCCCCCC[N+](C)(C)C | inactive |
| O=C(O)CN(CCN(CC(=O)O)CC(=O)O)CCN(CC(=O)O)CC(=O)O | inactive |
| CC1=NS(=O)(=O)c2cc(Cl)ccc2N1 | inactive |
| COc1cc(Cc2cnc(N)nc2N)cc(OC)c1OC | inactive |
| NC1=NCC2c3ccccc3Cc3ccccc3N12 (stereo unspecified) | inactive |
